Screens from PubChem.
PLC-beta3 inh = human PLC-beta3 inhibitors, primary screen, biochemical, fluorescence; 1-phosphatidylinositol 4,5-bisphosphate phosphodiesterase beta-3 (Homo sapiens), Q01970; Purified PLC-beta3, fluorogenic substrate; inhibition, % at 12.2 µM; hit rate 0.18% among 370,000; AID 720704, 2013; in the data active means inhibition above about 11%;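 further: 0% = median of compound wells on plate and 100% = full blocker control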
UHRF1 binding = UHRF1 methylated DNA binding inhibitors, primary screen, counter-screen for MBD2 inhibitor project, biochemical, TR-FRET, human UHRF1, single concentration; UHRF1 binding to methylated oligo; inhibition, % at 4.4 µM; hit rate 0.75% among 370,000; in the data active means inhibition above about 21%;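 further: UHRF1 SRA domain binding a hemimethylated CpG hairpin DNA probe; 0% = median of test compound wells and 100% = reference inhibitor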
Target sequence (Q96T88 whole entry, looked up, the tested form may be a part): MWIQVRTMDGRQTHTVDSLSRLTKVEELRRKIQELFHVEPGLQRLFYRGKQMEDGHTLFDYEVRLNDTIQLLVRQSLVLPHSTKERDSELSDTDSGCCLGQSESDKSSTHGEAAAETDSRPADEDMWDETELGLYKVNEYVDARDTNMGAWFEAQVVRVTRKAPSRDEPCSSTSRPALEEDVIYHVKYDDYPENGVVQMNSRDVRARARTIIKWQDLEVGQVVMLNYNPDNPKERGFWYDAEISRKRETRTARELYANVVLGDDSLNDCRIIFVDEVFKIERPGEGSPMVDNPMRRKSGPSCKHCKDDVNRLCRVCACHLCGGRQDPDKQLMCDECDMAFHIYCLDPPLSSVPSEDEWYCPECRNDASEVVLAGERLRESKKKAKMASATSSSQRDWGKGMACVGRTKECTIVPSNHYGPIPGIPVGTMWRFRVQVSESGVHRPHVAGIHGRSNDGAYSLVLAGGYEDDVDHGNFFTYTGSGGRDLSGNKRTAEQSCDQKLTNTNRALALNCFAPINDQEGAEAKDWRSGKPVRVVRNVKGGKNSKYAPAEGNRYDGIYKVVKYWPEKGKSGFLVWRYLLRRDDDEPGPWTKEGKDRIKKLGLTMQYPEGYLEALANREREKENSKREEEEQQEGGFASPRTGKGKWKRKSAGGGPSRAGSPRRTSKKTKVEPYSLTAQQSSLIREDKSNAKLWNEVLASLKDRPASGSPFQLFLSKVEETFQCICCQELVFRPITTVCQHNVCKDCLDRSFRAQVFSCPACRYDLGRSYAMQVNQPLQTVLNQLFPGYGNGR
PLCg1 inh = PLC-gamma1 enzyme inhibitors, primary screen, biochemical, fluorescence, purified enzyme | 1-phosphatidylinositol 4,5-bisphosphate phosphodiesterase gamma-1 (Homo sapiens), P19174 | fluorogenic substrate | inhibition, % at 12.2 µM | hit rate 0.84% among 370,000 | AID 720700, 2013; in the data active means inhibition above about 9.5%
MBD2 inh = inhibitors of MBD2 binding to methylated DNA, primary screen, biochemical, TR-FRET, DNA-binding domain, human. AID 686964, 2013. inhibition, % at 4.4 µM. MBD2 binding to methylated oligonucleotide. hit rate 0.31% among 370,000. Methyl-CpG-binding domain protein 2 (Homo sapiens), Q9UBB5; in the data active means inhibition above about 13%
LEDGF integ inh = blockers of LEDGF/p75-dependent integrase strand transfer – biochemical, TR-FRET, high throughput, primary screen | HIV-1 integrase (with human LEDGF/p75) | TR-FRET IN-LEDGF/p75 DNA integration, Eu/Cy5 | inhibition, % at 3.7 µM | hit rate 0.64% among 370,000;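 active means inhibition above the screen-wide mean plus 3 SD, cut at about 13% in these data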;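 further: signal is the Cy5 over europium emission ratio at 671 and 618 nm; 0% = plate median of compound wells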
IN multimer up = HIV-1 IN multimer formation enhancers, counter-screen for LEDGF/p75 integration inhibitor project, biochemical, TR-FRET. shares compounds with LEDGF integ inh. TR-FRET HIV-1 integrase multimerization. activation, % at 7.7 µM. hit rate 17% among 2,000; in the data active means activation above about 8.9%
TRFRET interf = TR-FRET optical interference artefacts, confirmation, artefact control for LEDGF/p75-dependent integration inhibitor project, biochemical, HIV-1 IN multimerization; inhibition, % at 7.7 µM; TR-FRET optical interference counterscreen; 2,000 tested, under 10 active; shares compounds with LEDGF integ inh;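 active means inhibition above the mean over all tested compounds plus 3 SD, which no compound reached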;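 further: 0% = integrase with antibodies and DMSO and 100% = antibodies without integrase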
IN-LEDGF confirm = inhibitors of HIV-1 IN-LEDGF/p75 DNA integration, confirmation, biochemical, TR-FRET; shares compounds with LEDGF integ inh; TR-FRET LEDGF/p75-dependent HIV-1 integration; inhibition, % at 3.7 µM; hit rate 36% among 2,000; in the data active means inhibition above about 14%
The depositor's hits bear a star; i = inactive; . = no result shown. Shown are actives, neighbours in structure and some others; about 2.3% of the full set was active somewhere.

SMILES	PLC-beta3 inh	UHRF1 binding	PLCg1 inh	MBD2 inh	LEDGF integ inh	IN multimer up	TRFRET interf	IN-LEDGF confirm
O=C(CN(C(=O)OCC1c2ccccc2-c2ccccc21)[C@@H](Cc1ccccc1)C(=O)O)OCc1ccc(C(=O)NCc2ccccc2)cc1	-4	-3	1	0	-1	.	.	.
Cc1ccc(C)c(OCc2cc(C(=O)N3CCNC(=O)C3)no2)c1	-7	3	0	1	27*	-1	4	4
COc1cccc(/C=C2\Oc3cc(OCC(=O)N4CCCC4)ccc3C2=O)c1OC	-479	-2	-363	3	-1	.	.	.
O=C(CCN1CCOCC1)N1c2ccccc2Sc2ccc(Cl)cc21	-6	1	0	4	17*	-2	9	3
Cc1cc(=O)oc(C)c1C(=O)Nc1cccc2ccccc12	4	-4	2	-2	30*	0	-2	-1
Cc1ccc(Nc2c([N+](=O)[O-])c(=O)oc3ccccc23)cc1C	-4	5	2	7	14*	3	-9	12
CN(C)S(=O)(=O)c1cccc(C(=O)NCCNC(=O)c2cccc(S(=O)(=O)N(C)C)c2)c1	-4	-1	2	3	-1	.	.	.
NC(=Nc1ccc(N)cc1)C(N)=Nc1ccc(N)cc1	-5	-4	-3	-5	39*	1	-4	-6
COc1ccccc1N(CC(=O)NC1CCCCC1C)S(=O)(=O)c1cccs1 (centres undefined)	2	0	-1	-1	34*	0	0	6
CC(C)[C@H](N)C(=O)N1CCC[C@@H]1C(=O)N1CCC2CCN(S(=O)(=O)c3ccccc3)CC21 (some centres undefined)	0	-8	0	-3	-1	.	.	.
Cc1ccc(CN2C(=O)C(CC(C)C)Nc3ncnc(N4CCN(c5ccccn5)CC4)c32)cc1 (centres undefined)	-6	-5	-6	-7	91*	0	-2	0
CN1OC[C@@H]2CN(C(=S)NCCc3ccccc3)[C@H](c3ccccc3Br)C[C@@H]21	-2	1	0	2	-1	.	.	.
COc1ccc(S[C@]2(C(=O)N3CCN(c4ncccn4)CC3)CC(=O)N[C@@H]2c2ccc(OC)cc2)cc1	-7	1	-4	-2	3	.	.	.
CCCCC(=O)Nc1ccc(C(=O)NCC2COc3ccccc3O2)cc1 (centres undefined)	2	-5	4	0	4	.	.	.
O=C1NC(=O)C(c2ccccc2[N+](=O)[O-])=C1Nc1ccc(O)c(Cl)c1	-13	-4	-9	-11	26*	5	-19	1
CCC(Sc1nc2ccccc2[nH]1)C(=O)Nc1ccc(NC(C)=O)cc1 (centres undefined)	6	-1	2	2	-1	.	.	.
c1ccc(CNc2ccc(N3CCOCC3)cc2)cc1	-147	0	-107	0	15*	2	-10	-6
O=C(O)c1ccc(NC(=O)c2ccc3c(c2)C(=O)N(CC2CCCO2)C3=O)cc1 (centres undefined)	-7	4	2	-1	-5	.	.	.
COc1ccc(CC(=O)OC(C)CN2CCCCC2)cc1 (centres undefined)	6	1	9	-5	15*	-1	4	3
CC(=O)C1C(c2ccc(OC(F)F)cc2)NC(=O)NC1(O)C(F)(F)F (centres undefined)	6	-1	2	-6	4	.	.	.
COC(=O)c1cc(-c2cccs2)c(=O)n2c1CCC2	-232	-9	-174	-2	-2	.	.	.
C=CCN(CC=C)C(=S)NC(=O)c1ccc(C)c(Br)c1	-5	0	-2	-1	25*	0	1	33*
NS(=O)(=O)c1ccc(CCNC(=O)c2ccc(Cl)nc2)cc1	-4	1	4	1	16*	0	2	-8
O=S(=O)(Nc1ccc(Cc2ccncc2)cc1)N1CCCC1	-32	-1	2	-1	25*	1	-5	2
Cc1ccc(S(=O)(=O)c2c(N)n(CCCN(C)C)c3nc4ccccc4nc23)cc1	i	-6	i	-10	3	.	.	.
SMILES	PLC-beta3 inh	UHRF1 binding	PLCg1 inh	MBD2 inh	LEDGF integ inh	IN multimer up	TRFRET interf	IN-LEDGF confirm
COc1ccccc1C(=O)n1ccc2ccc(-c3ccc4ccn(Cc5ccc(C#N)cc5)c4c3)cc21	-170	1	-113	-3	0	.	.	.
COc1ccccc1CNS(=O)(=O)c1cc(CN2C(=O)c3cccnc3C2=O)ccc1OC	2	-3	4	-1	1	.	.	.
CCCCCCCCN1C(=O)N2Cc3cc(OC)ccc3C2CS1(=O)=O (centres undefined)	3	1	0	-3	2	.	.	.
N=C1/C(=C\c2ccc(-c3cc(Cl)cc(Cl)c3)o2)C(=O)N=C2SC=C(c3ccccc3)N12	-9	2	4	1	3	.	.	.
O=c1c2ccccc2nc2n1CCC2	4	0	-1	-4	15*	0	-1	34*
Cc1nc2ccc(NC(=O)c3ccc(F)cc3Cl)cc2c(=O)[nH]1	-14	2	-8	-1	-2	.	.	.
Cc1ccc(C2=N/C(=C\c3cccc(F)c3)C(=O)O2)cc1	-6	0	0	0	-1	.	.	.
Cc1cc(C(=O)Nc2cccnc2)on1	2	0	0	1	0	.	.	.
COc1ccc(CC(=O)Nc2cc(Cl)ccc2C(=O)O)cc1	1	1	2	3	4	.	.	.
CCOC(=O)CSc1nc2c(sc3ccccc32)c(=O)n1CCCN1CCOCC1	-2	-2	1	3	-5	.	.	.
CCOC(=O)C1CCN(Cc2ccc(OC)c(OCc3ccccc3)c2)CC1	-5	1	2	3	-7	.	.	.
COc1cc(CCCN2CCNC[C@H]2Cc2cccc3ccccc23)cc(OC)c1OC	1	-2	-1	-1	44*	0	1	-9
